Screening results deposited in PubChem BioAssay by National Center for Advancing Translational Sciences (NCATS).
Most compounds without a hit are left out; they make up all but 9.4% or so of the library.
Rab9 prom act: activates the Rab9 promoter | Huh7 Rab9 promoter-luciferase reporter, luminescence, 24 h | Potency, µM (doses to about 9.22 µM), inactives show at the top dose activation, negative = inhibition, usual class: activators | hit rate 2.8% among 320,000 | AID 485297; note: % of control where 0% means no effect; nearly all actives have a fitted effect of over 60% in size
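Huh7 reporter line, Rab9 promoter upstream of luciferase. Compound exposure 24 h at 37 °C in reduced-serum medium with 10% FBS. Read-out: luminescence.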
SMN2 splice enh: enhancers of SMN2 splice variant expression; HEK293 SMN2-luciferase splicing reporter, luminescence, 30-36 h; Potency, µM (doses to about 46.1 µM), for inactives: top-dose activity change, positive = activation, most hits filed as activators; hit rate 2.8% among 210,000; note: % of control where 0% means no effect; nearly all actives have a fitted effect of over 55% in size
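HEK293 cells carry an SMN2 minigene-luciferase reporter in which exon 7 inclusion puts luciferase in frame. Cells were seeded at 2000 cells/well, attached for 10-12 hours, then exposed to compounds for 30-36 hours at 37C before ONE-Glo luminescence.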
ELG1 genotox: inducers of genotoxicity in HEK293T ELG1-luciferase cells; HEK293T ELG1-luciferase reporter, luminescence, 16 h; Potency, µM (top dose mostly 46 µM), without a hit: at the top dose activity change, positive = activation, most hits filed as activators; hit rate 1.3% among 330,000; note: % of control where 0% means no effect; nearly all actives have a fitted effect of over 60% in size
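Reporter readout depends on ELG1 protein level, which increases with genetic stress. After 16 hr compound exposure at 37 °C, luciferase activity was quantified using ONE-Glo.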
FLuc modulator: counter-screen for miR-21 project: firefly luciferase inhibitors or activators. P08659. purified FLuc, Km substrates, luminescence inhibition. Potency, µM (series often up to 57.5 µM), for the others: at the top dose activity change, negative = inhibition, most hits filed as inhibitors. hit rate 6.9% among 360,000. AID 588342;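 note: plate controls were vehicle for no effect and reference inhibitor for full effect; nearly all actives have a fitted effect of over 55% in size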
Target sequence (P08659 whole entry, looked up): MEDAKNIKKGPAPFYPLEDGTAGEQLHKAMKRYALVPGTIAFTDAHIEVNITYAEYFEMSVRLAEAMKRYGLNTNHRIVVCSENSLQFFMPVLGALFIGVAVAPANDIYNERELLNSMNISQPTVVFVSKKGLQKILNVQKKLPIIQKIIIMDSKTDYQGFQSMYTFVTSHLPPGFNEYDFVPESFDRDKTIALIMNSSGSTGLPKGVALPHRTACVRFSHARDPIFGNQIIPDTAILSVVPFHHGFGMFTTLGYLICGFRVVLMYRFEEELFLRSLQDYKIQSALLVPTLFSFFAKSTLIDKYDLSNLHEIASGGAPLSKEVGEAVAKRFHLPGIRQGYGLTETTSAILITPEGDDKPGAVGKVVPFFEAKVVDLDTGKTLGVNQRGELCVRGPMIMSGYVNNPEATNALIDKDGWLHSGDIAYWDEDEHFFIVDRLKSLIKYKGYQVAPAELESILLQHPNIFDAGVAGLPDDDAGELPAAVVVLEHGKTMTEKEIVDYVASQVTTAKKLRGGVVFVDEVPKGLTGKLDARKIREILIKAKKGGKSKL
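Purified P. pyralis luciferase (10nM final) with 10uM D-luciferin and 10uM ATP (Km levels) in 50mM Tris acetate pH 7.5, 10mM Mg acetate, 0.01% Tween-20, 0.05% BSA; qHTS 6-point titration, ~60 µM downward; luminescence read.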
NPC1 prom act: NPC1 promoter activation; hit rate 2.4% among 320,000; Huh7 NPC1 promoter luciferase reporter, 24 h; Potency, µM (doses to about 9.22 µM), inactives show at the highest dose activation, actives largely listed as activators; note: % of control where 0% means no effect; nearly all actives have a fitted effect of over 60% in size
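Cells: Huh7 expressing luciferase under the NPC1 promoter, 1500/well. Seeded 2 h, compound added, incubated 24 h at 37 °C. Luciferase reagent, 10 min ambient, then luminescence.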
ELG1 repair inh: inhibitors of ELG1-dependent DNA repair in HEK293T cells; hit rate 2.3% among 330,000; AID 504467; Potency, µM (doses to about 46.1 µM), without a hit: at the highest dose activity change, negative = inhibition, actives largely listed as inhibitors; HEK293T ELG1-luciferase reporter, luminescence, 16 h; DNA damage induced by 5-fluorouridine; note: % is set by controls: 0 for no effect and ±100 for the full control effect; nearly all actives have a fitted effect of over 55% in size
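Step one: seed 2,000 cells per well. Step two: pin-transfer compound or DMSO alongside 5-fluorouridine. Step three: incubate 16 hr, 37 °C, 5% CO2. Step four: add ONE-Glo, wait 30 min, read luminescence.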
Numbers without * were called inactive; ? = inconclusive; · = no result given; [ ] = another dose, or the depositor's remark. Calls come from the whole dose curve; as a rule, active = well fitted curve in the direction sought with a large enough effect; inconclusive = small, poorly fitted or top-dose-only effect, or another doubt; inactive = no such curve, though single readings can be large; an effect the other way counts as inactive or inconclusive. Potency is the fitted concentration of half-maximal effect.

SMILES	Rab9 prom act	SMN2 splice enh	ELG1 genotox	FLuc modulator	NPC1 prom act	ELG1 repair inh
COc1ccc(N=Cc2[nH]c3ccccc3c2O)cc1	?	?	13%	2.1µM*	8%	?
COc1ccc(-c2[nH]nc3nc(-c4cc(OC)c(OC)c(OC)c4)cc(C(=O)O)c23)cc1	·	·	·	2.7µM*	·	·
Cc1ccc(NC(=O)c2ccc(F)c(S(=O)(=O)N3CCOCC3)c2)cc1F	-6%	-39%	-12%	-1%	-4%	-13%
COc1cc(N=c2ssnc2Cl)cc(OC)c1OC	1%	-4%	-8%	15µM*	-4%	-1%
CC1(C)CO[C@@H](CC(=O)O)CN1	·	2%	·	·	·	·
O=c1[nH]n(-c2ncnc3c2cnn3-c2ccccc2)c(=O)c2ccccc12	5%	-3%	0%	13µM*	-3%	12%
Cc1cccc(NC(=O)c2sc3nc(-c4cc5ccc(O)cc5oc4=O)[nH]c(=O)c3c2C)c1	·	·	·	-13%	·	·
Cc1oc2c(c(C)cc3oc(=O)c(CC(=O)NCCc4ccccc4)c(C)c32)c1C	·	6%	·	-6%	·	·
CCn1c(NCc2ccccc2Cl)nc2ccccc21	29%	?	1%	19µM*	19%	?
COc1ccc(C(=O)CCNc2cccc(Cl)c2)cc1	3.5µM*	?	?	?	?	?
CCCS(=O)(=O)c1ncc(Cl)c(C(=O)N2CCN(c3ccc(OC)cc3)CC2)n1	·	·	·	4%	·	·
CCn1c(/C=C/c2ccccc2)nc2ccccc21	1.3µM*	7.1µM*	?	0.6µM*	2µM*	?
COc1ccc(-n2c(=O)c3sc4ccccc4c3n(CC(=O)Nc3ccccc3F)c2=O)cc1	·	16%	·	2%	·	·
Cn1c(C(=O)NCc2ccccn2)cc2c(=O)n3ccccc3nc21	2µM*	14µM*	?	15µM*	?	?
CC1(C)COCN1COC1CCCCC1	·	-9%[9.22 µM]	·	·	·	·
C#CCOc1ccc(/C=C2/C(=O)NN(c3ccc(F)cc3)C2=O)cc1OC	-4%	·	4%	1.9µM*	-4%	16%
COc1ccc(NC(=S)N2CCC(N(C)CC3CCCO3)CC2)cc1Cl (stereo not drawn)	-2%	-4%[1.84 µM]	1%	5%	0%	?
Cc1ccc2c(CN3CCN(S(=O)(=O)c4ccccc4C(F)(F)F)CC3)cc(=O)oc2c1C	-4%	·	-6%	·	-7%	16µM*
COc1ccc(Nc2cc(C(=O)NCc3ccccc3)c3ccccc3n2)cc1OC	·	1%	·	-10%	·	·
C(=N\n1cnnc1)/c1ccc(OCc2cccc3ccccc23)cc1	?	14µM*	?	?	?	?
COc1ccc(CNC(=O)CSCc2ccc(C)cc2)c(OC)c1	·	·	·	1%	·	·
Cc1cc(C)n(-c2nc3cc(Cl)c(Cl)cc3nc2Nc2ccc(F)cc2C)n1	·	4%	·	-1%	·	·
CC(=O)c1ccc(OCc2cc(C(=O)N3CCC(Oc4ccccc4C)CC3)no2)cc1	?	·	15%	19µM*	?	?
CCOc1c(O)ccc(/C=C2\SC(=S)NC2=O)c1[N+](=O)[O-]	-7%	-9%	0%	13µM*	-1%	2%
Cc1ccc(OCC(=O)Nc2ccc3nc(SCCOc4ccccc4)sc3c2)cc1	·	·	·	-6%	·	·
SMILES	Rab9 prom act	SMN2 splice enh	ELG1 genotox	FLuc modulator	NPC1 prom act	ELG1 repair inh
Cc1ccc(C(=O)N(C)CCOc2ccccc2)cc1S(=O)(=O)N1CCCCC1	-5%	·	0%	1%	-4%	-12%
Cc1cc(C)n(C(=O)COc2ccc([N+](=O)[O-])cc2)n1	-4%	15%	-1%	2%	-1%	7%
Cc1ccc(CN2C(=O)C3(SCC(=O)N3c3ccc(C)c(C)c3)c3ccccc32)cc1 (stereo not drawn)	·	·	·	-13%	·	·
CC1Cc2cc(/C=C3/SC(N4CCC(C(N)=O)CC4)=NC3=O)ccc2O1 (stereo not drawn)	-1%	·	5%	?	-6%	26µM*
Cc1ccc(/C=N/Nc2ncc(Cl)cc2Cl)s1	?	?	?	6µM*	3.5µM*	?
COCc1cc(C)nc2c1C(=O)NC(c1ccc(F)cc1)N2Cc1ccccc1 (stereo not drawn)	·	·	·	-5%	·	·
O=C(C1CCN(S(=O)(=O)c2cccnc2)CC1)N1CCN(c2ccccc2Cl)CC1	·	-10%	·	-2%	·	·
CS(=O)(=O)c1cccc(NC(=O)c2ccc(Cl)c(Cl)c2)c1	23%	·	1%	19µM*	2%	4%
O=C(O)c1cccc(NC(=S)NC(=O)c2ccc(-c3ccc(Cl)cc3)o2)c1	?	73%	9%	15µM*	18%	?
COc1ccccc1N1CCN(CCCNC(=O)C2CCCN(c3ncnc4c3nc3n4CCCCC3)C2)CC1 (stereo not drawn)	1%	·	-12%	1%	0%	12µM*
COc1ccc(OC)c(NC(=O)/C=C/c2ccc(S(=O)(=O)N3CCOCC3)cc2)c1	-8%	·	0%	4%	-1%	-23%
COc1cc(/C=N/NC(=O)c2cccnc2)ccc1OC(=O)c1ccco1	1%	3%	0%	-20%	-5%	0%
Cc1ccc2c(c1Br)/C(=N/N1C(=O)c3ccccc3C1=O)C(=O)N2	-1%	27%	11%	2.4µM*	1%	?
Cc1cc(/C=C2/NC(=O)NC2=O)c(C)n1-c1ccncc1	3%	-4%	-8%	-12%	1%	-7%
CCOc1ccc(NC(=O)NCCN2CCN(c3cc(Cl)ccc3C)CC2)cc1	·	7%	·	?	·	·
O=C(O)CCCC(=O)Nc1ccc(N=Nc2ccccc2)cc1	13%	5%	5%	?	0%	-4%
Clc1ccc(CSc2snnc2-c2ccccc2)cc1	15%	-12%	13%	-17%	1%	29%
COc1cccc(-c2csc(NNC(=O)c3cccs3)n2)c1	-2%	·	6%	?	-4%	7%
S=c1nc(COc2ccccc2)[nH]c2ccccc12	?	·	16%	24µM*	?	?
COc1cc(C(=O)OCCCc2cc3ccccc3c(=O)o2)cc(OC)c1OC	-9%	·	0%	0%	-2%	?
COc1ccc(CC(=O)Nc2cc(-c3nc4cccnc4s3)ccc2C)cc1	·	·	·	0.67µM*	·	·
O=C(c1ccc(S(=O)(=O)Nc2ccccc2F)cc1)N1CCN(c2ccccc2O)CC1	-3%	·	0%	9%	-3%	-3%
Cc1ccc(NC(=O)CSc2nccn2C2CCCC2)cc1	·	·	·	-11%	·	·
Cc1cc(N2CCCCC2)nc2ccc(NC(=O)/C=C/c3ccccc3OC(C)C)cc12	·	7%	·	-1%	·	·
Cc1ccc(C2c3c(oc4ccccc4c3=O)C(=O)N2CCCN2CCOCC2)o1 (stereo not drawn)	1%	7.1µM*	7%	3%	2%	17%
